The campaign covered roughly 370,000 compounds. About 3,800 (1%) were called active. The sample holds actives, similar compounds and a random draw of the others, so the mix is not that of the screen. Rule as the data show it: active = activation above about 7.8%; inactive = the rest.

The test can be described thus: SMARCA2 (BRM) function activators, primary screen, cell-based, luminescence, high throughput (AID 652017).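 Also: 0% = vehicle wells and 100% = reference activator wells.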 The conditions noted are these: MG213 cells, MMTV-luciferase reporter, dexamethasone, overnight; at 9.1 µM; stronger effect = higher value. Background: A reporter such as luciferase makes a cellular process visible.
With `CCOc1cc(NC(=S)NCCCN(C)C)c(OCC)cc1NC(=O)C1CC1`, the activation was 1.16% (inactive). For `CCOC(=O)c1ccccc1NC(=O)c1c(N)n(C)c(=O)[nH]c1=O`, the activation was -0.83% (inactive). Under `c1ccc2cc3c(NCCN4CCOCC4)ccnc3cc2c1` stands 15.8% (active). Under `O=C1Nc2ccccc2OC1CC(=O)N1CCCCCCC1` (configuration not stated) stands 0.95% (inactive); under `C#CCN([C@H](C(=O)OC)C(C)CC)S(=O)(=O)c1ccccc1Br` (some centres not stated), -1.68% (inactive). For `CC(c1c[nH]c2ccccc12)c1c(-c2ccccc2)n(C)c2ccccc12` (configuration not stated) the value was -5.18% (inactive); for `O=C(O)c1ccc(COc2c(F)c(F)cc(F)c2F)o1`, 8.75% (active); for `COc1ccc(-c2nc3n(c(=O)c2C#N)CCS3)c(OC)c1`, -2.7% (inactive). `Cn1cc(/C=C/C(=O)N2CCCC(C(=O)c3ccc(C(F)(F)F)cc3)C2)cn1` (configuration not stated): the activation is 9.62% (active). As for `COc1ccc(-c2cc(C3CCN(c4ncccc4[N+](=O)[O-])CC3)[nH]n2)cc1`, the activation was -2.21% (inactive). As to `COc1ccc(Cl)cc1C(=O)NNC(=O)c1nc2nc(C)cc(C)n2n1`, the activation is -0.45% (inactive). In the case of `Cc1ccc(NC(=O)c2cnc(SCC(=O)NCC3CCCO3)n(C)c2=O)cc1` (configuration not stated), the activation was 8.79% (active). With `O=C1Cc2cc(S(=O)(=O)Nc3cccc(F)c3)ccc2N1`, the activation was 9.16% (active). For the compound `Cc1ccc(-n2c(SCC(=O)Nc3ccc(S(=O)(=O)Nc4nccs4)cc3)nnc2-c2ccccn2)cc1`, the activation is -6.25% (inactive). `Cc1cnc(C(=O)N2CCCC(C(=O)c3ccc(C(F)(F)F)cc3)C2)cn1` (configuration not stated): the activation was 1.89% (inactive). In the case of `O=C(c1cccc(C(F)(F)F)c1)N1CC[C@H]2[C@H](CCCN2Cc2cc(F)cc(F)c2)C1`, the activation was -1.61% (inactive).

In the case of `O=C(Cc1ccc(Br)cc1)NCCN1CCOCC1`, the activation is 5.26% (inactive). Regarding `CCN(CC)CCCNC(=O)Cn1cnc2sc(C)c(S(=O)(=O)N3CCN(c4ncccn4)CC3)c2c1=O`, the activation is -0.93% (inactive). For `Cc1ccc(F)c(NC(=O)CCOc2ccccc2C)c1`, the activation was -0.21% (inactive). Under `CCCCOc1ccc(Cl)cc1CSc1nncn1N` stands 1.44% (inactive). In the case of `CC(C)CC(=O)N/C(N)=N/c1nc2ccccc2s1`, the activation is 5.04% (inactive).

Regarding `COC(=O)[C@H](C(C)C)N(CCc1cn(Cc2ccccc2)nn1)S(=O)(=O)c1ccc(F)cc1Br`, the activation was -6.28% (inactive). Regarding `CCOC(=O)c1nnn2c1nc(N1CCN(c3ccccc3)CC1)c1ccccc12`, the activation was -2.86% (inactive). With `CN[C@H]1C[C@H]2c3cc(N4CCOCC4)ccc3CCN2C[C@H]1[C@H](C)O`, the activation is -3.84% (inactive). For `Cc1cccc(-n2nc3c(c2NC(=O)c2cc4ccccc4o2)CS(=O)(=O)C3)c1` the value was -1.69% (inactive). With `O=C(NC1CCCCN(Cc2cccc(C(F)(F)F)c2)C1=O)c1ccccc1I` (configuration not stated), the activation was -2.23% (inactive).

In the case of `COC(=O)C1=C(C)N(Cc2ccc(F)cc2)C(=S)NC1c1cccc(Cl)c1` (configuration not stated), the activation was -3.14% (inactive).

Turning to `CCN(CC)CCNC(=O)c1ccc(NC(=O)c2c(F)cccc2Cl)cc1`, the activation is -0.88% (inactive). For `COc1ccnc(NC(=S)N2CCN(c3ncc(C(F)(F)F)cc3Cl)CC2)c1` the value was -3.61% (inactive). For the compound `COCC(C)n1c(SCC(=O)NC2CCCCC2C)nc2ccccc2c1=O` (configuration not stated), the activation is -2.03% (inactive). In the case of `COC(=O)[C@]12C[C@H](CC(=O)NCc3cccc4ccccc34)C(=O)N(CCc3ccc(OC)c(OC)c3)C1=C[C@H](C1CCCC1)O[C@@H]2C`, the activation is -1.03% (inactive). `C[C@H]1CN([C@@H](C)CO)C(=O)Cc2cc(NS(C)(=O)=O)ccc2O[C@@H]1CN(C)CC1CC1`: the activation is 0.45% (inactive). Under `Brc1ccc2nc(-c3ccccc3)c(Cc3ccccc3)n2c1` stands 3.02% (inactive).

Consider `CCN(CC)C(=O)CSc1nnc(-c2ccc(S(=O)(=O)NCc3ccccc3Cl)cc2)o1`, for which the activation was -2.52% (inactive). In the case of `CCOC(=O)CCCNC(=O)COC(=O)c1cc(Br)c(Br)s1`, the activation was -1.12% (inactive). Under `CCOC(=O)CSc1nc(C)cc2c1C(=O)OC2` stands -2.43% (inactive); under `COc1cc(/C=N/NC(=O)c2ccccc2)ccc1OS(=O)(=O)c1ccccc1`, 11.6% (active).

Turning to `O=C(CCCc1ccccc1)NCc1ccccc1`, the activation is 8.27% (active).

Turning to `CCc1nc2c(OCCOc3ccccc3)cccn2c1N(C)C(=O)c1ccc(OC)cc1`, the activation is -6.52% (inactive). For `CN(C)CCNC(=O)c1ccc(Cl)c2cc3ccccc3nc12`, the activation is 56.5% (active). Under `COc1ccc(C#CCNCc2ccc(OC)cc2OC)cc1` stands -1.96% (inactive). With `CC(C)(C)OC(=O)NCc1cc(F)ccc1/C=C/S(=O)(=O)NCCc1ccccc1`, the activation was -3.29% (inactive). In the case of `COC(=O)C1CN(CC(C)C)CCS(=O)(=O)N1Cc1ccc(C)cc1` (configuration not stated), the activation was -1.21% (inactive).

As to `C=C(C)C#CC(Cc1ccccc1)N(CC1CC1)/C(N)=N/C(=O)OCc1ccccc1` (configuration not stated), the activation is -1.63% (inactive). Under `CCCOc1ccc(Oc2c(Cl)cnn(Cc3cccc4ccccc34)c2=O)cc1` stands -0.93% (inactive). `CC1(C(=O)NS(=O)(=O)C2CC2)CCCN(C(=O)CSc2ccccc2)C1` (configuration not stated): the activation is 10.6% (active).

Consider `O=C(CSc1nc2ccccc2s1)NN=Cc1ccc(O)cc1O`, for which the activation is -6.37% (inactive). Consider `CC(=O)c1cc(-c2ccc3ccccc3c2)c(=O)n2c1CCC2`, for which the activation is -0.02% (inactive).

As for `CN(C)[C@H]1CCN(c2cccc3c2S(=O)(=O)N2CC[C@H](C2)O3)C1`, the activation is 0.57% (inactive). Consider `COc1ccccc1CNS(=O)(=O)c1c(C)[nH]c(C)c1C(=O)N1CCCCC1`, for which the activation is 3.15% (inactive). For the compound `C=CCN1C(=O)[C@H](CC(=O)NCCCN2CCCC2=O)[C@@]2(C(=O)OCC)CCCC=C12`, the activation was -0.89% (inactive). Regarding `COCCCNC(=O)C[C@H]1C[C@@]2(C(=O)OC)C(=C[C@H](C(C)(C)C)O[C@@H]2C)N(Cc2ccc(Cl)cc2Cl)C1=O`, the activation was -4% (inactive). `COc1cccc(C(=O)Oc2cc(C)[nH]c(=O)c2[N+](=O)[O-])c1`: the activation was 0.69% (inactive). On to `O=C(NC1CCC1)c1ccc(C#CC2CC2)cn1`, for which the activation is 1.34% (inactive). `COC(=O)C[C@@H]1CC[C@@H]2[C@@H](COc3ccc(NC(=O)Nc4ccc(F)c(F)c4)cc3C(=O)N2C)O1`: the activation is -2.75% (inactive).

In the case of `CCOC(=O)Nc1ccc(S(=O)(=O)N(C)C(C)C)cc1`, the activation is -0.48% (inactive). Consider `CC(=O)c1sc(NC(=O)c2ccc(C)cc2)nc1C`, for which the activation is 9.69% (active). With `CCN(C(=O)[C@@H](C1CC1)[C@@H](O)c1ccc2ccccc2c1)c1ccccc1`, the activation is -7.28% (inactive). As to `CCCCn1nnnc1C(c1cc2ccccc2o1)N(C)Cc1ccc(Cl)c(Cl)c1` (configuration not stated), the activation was 8.8% (active). As for `CC(NC(=O)c1ccc(Cl)cc1)C(=O)N1CCCCC1` (configuration not stated), the activation is 0.9% (inactive).

On to `CCOC(=O)c1sc2nc(CSc3ccccc3)[nH]c(=O)c2c1C`, for which the activation was 9.98% (active).

With `CC1CCCCC1NC(=O)CN1CCC(O)(c2ccc3c(c2)OCO3)CC1` (configuration not stated), the activation is 8.42% (active). Turning to `Cc1ccc(NC(=O)c2cc(C)nn2-c2ccccc2)c(C)c1`, the activation is -4.44% (inactive). For `Cn1cccc1C(=O)Nc1nccs1`, the activation is 1.12% (inactive).

Turning to `C[C@@H]1CN([C@H](C)CO)C(=O)CCCn2cc(nn2)CO[C@H]1CN(C)S(=O)(=O)c1ccc(Oc2ccccc2)nc1`, the activation was -2.13% (inactive).

For `O=C(C1CCN(S(=O)(=O)c2ccccc2)CC1)N1CCN(C2CCCCC2)CC1`, the activation was -4.09% (inactive). Under `CC(C)c1ccc(NC(=S)NC2CC3C=CC2C3)cc1` (configuration not stated) stands 8.66% (active). As to `C=CCOC/C=C/C#CCN(CC=C)Cc1ccc(OC)cc1OC`, the activation is 7.87% (active). For the compound `CCCC[C@H]1C2CC(OC(=O)NCc3ccccc3)C(C2)[C@H]2CCCCN21` (some centres not stated), the activation is -0.93% (inactive).

For `O=C(CSc1c2c(nc3ccc(Cl)cc13)CCCC2)NCc1ccco1`, the activation was 3.79% (inactive). For `Cc1cccc(CSc2ccc(-c3cccs3)nn2)c1` the value was 9.78% (active); for `COc1ccccc1CCNC(=O)C1CCN(c2nc(C)cc(C)n2)CC1`, -2.87% (inactive); for `O=C(CSc1ccc(-c2cccs2)nn1)Nc1ccccc1F`, -0.22% (inactive). With `CC(C)(C)c1ccc(NC(=O)NCc2ccco2)cc1`, the activation is 8.76% (active). As for `CC(C)(C)c1ccc(CSc2nnc(-c3cccs3)o2)cc1`, the activation is -1.53% (inactive).

In the case of `O=C(CCCCO)c1ccc(O)c(Cl)c1`, the activation is -1.51% (inactive). On to `N#Cc1ccc(OC[C@@H](O)CN2CCC(C(O)(c3ccccc3)c3ccccc3)CC2)c(F)c1`, for which the activation is 1.41% (inactive).

For `CCOC(=O)[C@]12CCCC3=C1N(CCC3)C(=O)[C@@H](CC(=O)NCC13CC4CC(CC(C4)C1)C3)C2`, the activation is -3% (inactive).

On to `CC(=O)O[C@@]1(C(C)=O)CCC2[C@H]3C=C(C)C4=CC(=O)CC[C@@]4(C)C3CC[C@]21C` (some centres not stated), for which the activation was -9.82% (inactive). Consider `Cc1cc(C(=O)NNC(=S)NC(C)c2ccccc2)cs1` (configuration not stated), for which the activation was -0.96% (inactive).

For `N#Cc1ccccc1OC[C@@H](O)CN1CCC(C(O)(c2ccccc2)c2ccccc2)CC1`, the activation is -4.74% (inactive). `O=C(COc1ccc2c3c(c(=O)oc2c1)CCC3)NC1CCCCC1`: the activation is -1.03% (inactive). For `COc1cccc(Cn2cc(COC(=O)Nc3ccc(F)cc3)nn2)c1` the value was -0.28% (inactive); for `CCOC(=O)N1CCN(Cc2nc3cc(NC(=O)CC)ccc3n2CC)CC1`, -1.94% (inactive).

`COc1cccc(C(=O)NNS(=O)(=O)c2ccc(F)cc2)c1`: the activation was -0.53% (inactive). As for `Clc1ccc(-n2c(COc3ccccc3)nnc2SCc2nc3ccccc3[nH]2)cc1`, the activation is -4.61% (inactive).

`COc1cccc(/C=C/C(=O)Nc2ccc3c(c2)OCCO3)c1`: the activation was 5.29% (inactive). Regarding `COc1ccc(C2CC=C(C(=O)O)C(c3ccccc3F)N2S(=O)(=O)c2ccc(C)cc2)cc1OC` (configuration not stated), the activation is 0.02% (inactive). Take `COc1ccc(S(=O)(=O)N(C)C)cc1NC(=O)CSc1ncccn1`: the activation is 1.65% (inactive). For the compound `Cc1ccc(-n2c(SCC(=O)Nc3cccc4ccccc34)nnc2-c2ccco2)cc1`, the activation was -1.08% (inactive).

As to `COc1ccc(S(=O)(=O)N(C)C[C@H]2Oc3c(NC(=O)Nc4ccc5c(c4)OCO5)cccc3C(=O)N([C@H](C)CO)C[C@@H]2C)cc1`, the activation was -0.71% (inactive). Under `COC1=C[C@H](C(=O)NCCNC(C)=O)[C@H](C)[C@@H](c2ccccc2)CC1=O` stands -1.73% (inactive).

Source of the values: PubChem BioAssay AID652017 (The Scripps Research Institute Molecular Screening Center, 2013).
